Screening results from PubChem.
Sfp PPTase inh: qHTS Assay for Inhibitors of Bacillus subtilis Sfp phosphopantetheinyl transferase (PPTase) | Biochemical Sfp PPTase activity, qHTS | Potency, µM, usual class: inhibitors | hit rate 3.5% among 310,000;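 further: the enzyme is Sfp with the accession as filed and its product quenches rhodamine fluorescence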
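Fluorescence-quenching assay with 15 nM Sfp, 5 uM rhodamine-CoA and 12.5 uM BHQ-2-labelled ybbR peptide in pH 7.6 Hepes/MgCl2 buffer. Enzyme was pre-incubated with compound for 15 min at room temperature. Rate was taken from the 30-min fluorescence change (525/598 nm).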
JMJD2A Tudor: qHTS Assay for Inhibitors of JMJD2A-Tudor Domain; Lysine-specific demethylase 4A (Homo sapiens), O75164; AlphaScreen JMJD2A-Tudor / H3K4me3 peptide binding; Potency, µM (doses to about 114 µM), hits mostly inhibitors; hit rate 4.4% among 390,000; AID 504339, 2011; further: nearly all actives have a fitted effect of over 50% in size
HP1b binding inh: HTS for Inhibitors of HP1-beta Chromodomain Interactions with Methylated Histone Tails. Chromobox protein homolog 1 (Homo sapiens), P83916. AlphaScreen HP1-beta / biotin-H3K9me3 peptide binding. hit rate 0.56% among 390,000. Potency, µM (titrated, usually from 114 µM), usual class: inhibitors; further: nearly all actives have a fitted effect of over 70% in size
Target sequence (P83916 whole entry, looked up): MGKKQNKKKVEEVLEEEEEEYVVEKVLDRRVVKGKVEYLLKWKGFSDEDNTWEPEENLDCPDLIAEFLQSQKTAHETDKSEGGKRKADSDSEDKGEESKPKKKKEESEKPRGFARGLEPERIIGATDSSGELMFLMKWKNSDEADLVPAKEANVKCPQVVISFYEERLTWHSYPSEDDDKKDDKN
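AlphaScreen: HP1-beta (50 nM) preformed 30 min with biotin-H3(1-18)K9me3 peptide (50 nM) in PBS pH 7.4, 0.01% Tween-20. Compound added for 30 min at RT, then streptavidin donor/nickel chelate acceptor beads (10 ug/mL) for 30 min.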
PLK1 PBD block: qHTS for Inhibitors of PLK1-PDB (polo-like kinase 1 - polo-box domain): Primary Screen; Serine/threonine-protein kinase PLK1 (Homo sapiens), P53350; Plk1 PBD binding of FITC phosphopeptide, fluorescence polarization; Potency, µM, usual class: inhibitors; hit rate 2.8% among 360,000; AID 720504, 2013; further: series mostly up to about 57 µM; nearly all actives have a fitted effect of over 65% in size
BAZ2B inh: qHTS Assay for Inhibitors of BAZ2B; Bromodomain adjacent to zinc finger domain protein 2B (Homo sapiens), Q9UIF8; AlphaScreen BAZ2B-H3K14Ac peptide displacement; Potency, µM (highest dose often 114 µM), usual class: inhibitors; hit rate 4.4% among 360,000; AID 504333, 2011; further: nearly all actives have a fitted effect of over 60% in size
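Multi-concentration screen (max 110 uM) measuring displacement of acetylated histone H3 peptide from BAZ2B by AlphaScreen, using 50 nM protein, 50 nM peptide and 10 ug/mL streptavidin donor plus Ni-chelate acceptor beads.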
G9a inh: qHTS Assay for Inhibitors of Histone Lysine Methyltransferase G9a; Histone-lysine N-methyltransferase EHMT2 (Homo sapiens), Q96KQ7; G9a H3K9 monomethylation, AlphaScreen, 2 h; Potency, µM (top dose mostly 102 µM), usual class: inhibitors; hit rate 8.8% among 350,000; AID 504332, 2011; further: nearly all actives have a fitted effect of over 75% in size
Target sequence (Q96KQ7 913-1193 limits assumed): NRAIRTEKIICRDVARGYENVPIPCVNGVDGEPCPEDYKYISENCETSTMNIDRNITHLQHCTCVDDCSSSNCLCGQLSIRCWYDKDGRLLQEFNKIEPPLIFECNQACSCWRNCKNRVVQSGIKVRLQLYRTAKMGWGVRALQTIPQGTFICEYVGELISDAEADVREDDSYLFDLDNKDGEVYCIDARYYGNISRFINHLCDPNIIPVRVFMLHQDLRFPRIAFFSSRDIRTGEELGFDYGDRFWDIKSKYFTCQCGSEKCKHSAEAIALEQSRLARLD
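Methyltransferase reactions run at room temperature for 2 h (20 nM enzyme, 500 nM biotin-H3K9 peptide, 20 uM SAM) after a 15 min compound preincubation; product detected by AlphaScreen beads and anti-H3K9me1 antibody.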
A number is an active result; - = inactive; ? = inconclusive; . = not tested or not shown; [ ] = remark or other dose. Only some compounds are listed: those with a hit (about 12% of all), similar ones and a draw of the others. The call rests on the fitted dose curve; in most records, active means well fitted curve in the direction sought with a large enough effect; inconclusive means small, poorly fitted or top-dose-only effect, or another doubt; inactive means no such curve, though single readings can be large; an effect the other way counts as inactive or inconclusive.

SMILES	Sfp PPTase inh	JMJD2A Tudor	HP1b binding inh	PLK1 PBD block	BAZ2B inh	G9a inh
COc1ccccc1N1CCN(Cc2ccc(SC)cc2)CC1	?	28µM	?	-	50µM	10µM
COC1C(O)C(C)O[C@@H](OC2CC[C@@]3(C)C4CC[C@]5(C)C(C6=CC(=O)OC6)CC[C@@]5(O)C4CC[C@@H]3C2)C1O (some centres not stated)	-	.	.	.	.	.
CN1CCN(Cc2nc3ccccc3n2C)CC1	-	-	-	-	-	?
CCN1CCN(c2cc(N3CCCC3)c(F)cc2[N+](=O)[O-])CC1	-	-	-	-	-	45µM
CC1=NN(c2ccccc2)C(=O)/C1=C/c1c(O)[nH]c(=S)[nH]c1=O	50µM	79µM	-	-	?	?
CN1CCc2c(C#N)c(Cl)nc(Cl)c2C1	-	-	-	-	-	45µM
COC(=O)c1ccccc1N=Cc1c(O)[nH]c(=S)[nH]c1=O	-	-[11.4 µM]	-	?	-	?
N#C/C(=C\c1cccc(O)c1)C(=O)O	-	.	.	.	.	.
CC(C)CN1CC[C@@]2(CCCN(C(=O)c3ccncc3)C2)C1	-	.	.	.	.	-[12.7 µM]
C/C=C1/C[C@@H](C)[C@](O)(CO)C(=O)OCC2=CCN3CC[C@@H](OC1=O)C23 (some centres not stated)	-	.	.	.	.	.
Cc1cccc(C(=O)Nc2ccc3c(c2)CC2(C(=O)N(C)C(=O)N(C)C2=O)C2CCCN32)c1 (configuration not stated)	-	-	-	-	-	28µM
CC(C)(C)c1cc(C=C(C#N)C#N)cc(C(C)(C)C)c1O	56µM	-	-	-	?	13µM
COc1cc(CC(=O)OCC2=C[C@H]3[C@@H]4C(C)(C)[C@]4(OC(C)=O)[C@H](OC(=O)Cc4ccccc4)[C@@H](C)[C@]3(O)[C@@H]3C=C(C)C(=O)[C@@]3(O)C2)ccc1O	-	.	.	.	.	?
Cn1c(NN=O)nc2ccccc21	40µM	?	-	-	?	8.9µM
O=C1NC(=O)N(CC2CCCO2)C(=O)/C1=C/c1cccs1 (configuration not stated)	79µM	-	-	?	-	-[12.7 µM]
Oc1ccc(Cl)cc1CN1CCN(Cc2ccccc2)CC1	-	-	-	-	?	?
CC1=NN(c2ccccc2)C(=O)/C1=C/c1c(O)[nH]c(=O)[nH]c1=O	-	-	-	-	?	40µM
CCc1ccc(/C=C(/C#N)C(N)=S)cc1	?	-	?	7.5µM	?	8.9µM
N#CC(=Cc1ccc(O)c(O)c1)C(N)=S	.	.	.	.	.	5µM
CCc1ccc(CN2CCN(Cc3ccc(SC)cc3)CC2)cc1	?	?	?	-	40µM	3.5µM
COc1cc(C=C(C#N)C#N)cc(O)c1O	.	.	.	.	.	2.5µM
COC(=O)C12CC3=C[C@H](CC3=O)Cc3ccccc3[C@@H]1CNC2=O (some centres not stated)	-	.	.	.	.	.
O=C1Nc2ccccc2/C1=C/c1cnc[nH]1	-	-	-	-	?	-
O=C1NC(=O)N(Cc2cccs2)C(=O)/C1=C/c1ccc(N2CCOCC2)cc1	50µM	-	-	3µM	?	?
CCOC(=O)c1cnc2c(ccc3ccccc32)c1Nc1ccc(N(C)C)cc1	.	11µM	10µM	.	6.3µM	2.5µM
SMILES	Sfp PPTase inh	JMJD2A Tudor	HP1b binding inh	PLK1 PBD block	BAZ2B inh	G9a inh
O=C1NC(=O)N(CCC2=CCCCC2)C(=O)/C1=C/c1ccc(O)cc1	45µM	-	-	2.7µM	-	?
COc1ccccc1CN1CCN(Cc2ccc(Cl)cc2)CC1	79µM	40µM	?	-	18µM	3.5µM
Cc1ccc(Cn2c(SCc3ccc(C(=O)NC4CCCC4)cc3)nc3ccncc32)cc1	.	-	-	.	-	?
N.N.N.N.N.N.N.N.N.N.N.N.N.N.O.O.[Cl-].[Cl-].[Cl-].[Cl-].[Cl-].[Cl-].[Ru].[Ru].[Ru]	.	.	.	.	.	3.2µM
CC1CCC(NCCc2ccc3c(c2)OCO3)CC1 (configuration not stated)	-	3.2µM	?	-	?	?
N#CC(C#N)=Cc1ccc(O)c(O)c1	40µM	?	-	-	79µM	8.4µM
Cc1cccc(C)c1Oc1nc(-c2ccccc2)ncc1S(=O)(=O)c1ccccc1	-	-	-	-	-	-
N#CC(C#N)=Cc1ccc(N2CCCC2)cc1	-	-	-	-	-	-
Cc1cc(N(CCCl)CCCl)ccc1/C=N/N=C(\N)c1cnccn1	.	14µM	?	-	.	.
CC(C)C[C@H]1C(=O)N2CCC[C@@H]2[C@@]2(O)O[C@](NC(=O)[C@@H]3C=C4c5cccc6[nH]cc(c56)C[C@@H]4N(C)C3)(C(C)C)C(=O)N12	-	.	.	.	.	?
COc1ccc(/C=C2\C(=O)NC(=O)N(CCC3=CCCCC3)C2=O)c(OC)c1	56µM	-	-	1.7µM	-	11µM
O=C(CO)C(O)C(O)C(O)CO (configuration not stated)	-	56µM	-	27µM	-	-[12.7 µM]
CN1CCc2nc(SCC(=O)OC(C)(C)C)c(C#N)cc2C1	-	-	-	-	-	50µM
CC(Cc1cccc(C(F)(F)F)c1)NCCCc1ccccc1 (configuration not stated)	-	.	.	.	.	-
Cc1ccc2c(c1)C1CN(C)CCC1N2C(=O)Cc1cccs1 (configuration not stated)	-	-	-	-	-	79µM
NC[C@H](CS(=O)(=O)O)c1ccc(Cl)cc1	-	.	.	.	.	.
CN(C)c1ccc(N=Cc2c(O)n(CCC3=CCCCC3)c(=O)[nH]c2=O)cc1	-	-	-	-	-	-
O=C(CS(=O)C(c1ccccc1)c1ccccc1)NO (configuration not stated)	-	.	.	.	.	-[12.7 µM]
COc1ccccc1N1CCN(Cc2ccc(Cl)cc2Cl)CC1	?	22µM	?	-	?	22µM
CCN1CCN(Cc2ccc(C)cc2)CC1	-	-	-	-	-	?
CN1C(=O)/C(=C\c2ccc(Br)s2)C(=O)NC1=S	40µM	20µM	-	1.2µM	?	7.1µM
COc1ccc(OC)c(C2=NS(=O)(=O)N(C)C(C(=O)N3CCC4(CC3)OCCO4)=C2)c1	-	?	-	30µM	-	-
O=C1NC(=O)N(CCC2=CCCCC2)C(=O)/C1=C/c1cccs1	-	?	-	0.75µM	?	14µM
Cc1ccc2[nH]c(=S)n(-c3cccnc3)c(=O)c2c1	-	?	-	-	-	45µM
CCCCCOc1ccc(C)cc1CN(CCCl)CCCl	?	-	-	24µM	-	.
C=CCc1ccc2c(c1)OCO2	-	.	.	.	.	-[2.33 µM]
COc1cc(OC)c(/C=C2\C(=O)Nc3ccccc32)c(OC)c1	.	56µM	?	-	45µM	?
CCSc1nc2n(n1)C(c1ccc(Cl)cc1Cl)C(C(=O)Nc1ccccc1C)=C(C)N2 (configuration not stated)	.	-	-	.	-	-
